# Assay results: PubChem BioAssay (EPA / NIEHS)
# Inconclusive results are not listed. Active and inactive are the calls of the source. The calls were made as follows: active = hit-call score of the fitted dose curve at least 0.9, where 1 is the maximum; inconclusive = response in the unintended direction; inactive = score below 0.9.
# Assay: ACEA_ER_AUC_viability: ACEA Biosciences xCELLigence Real-Time Cell Analysis on Estrogen Receptor Agonism for Viability (AID 2283782);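 also: hit means loss of impedance signal meaning reduced cell growth or viability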
# How it was run: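 Continuous-exposure impedance cell analysis uses T-47D cells in charcoal-stripped serum, eight 1:4 dilutions topping at 100 uM final, biological duplicate. Area under the growth curve at 80 h is fitted against DMSO baseline.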
Structure (SMILES),AC50,outcome
CCC(=O)OC(C)c1ccccc1 (stereo unspecified),79.9 µM (active),
NC(=O)C(F)(F)C(F)(F)C(F)(F)C(F)F,,inactive
OCCCc1cccnc1,,inactive
CCOCOCC,,inactive
OCC(O)CC(F)(F)C(F)(F)C(F)(F)C(F)(F)C(F)(F)C(F)(F)C(F)(F)C(F)(F)F (stereo unspecified),,inactive
OCC(F)(F)C(F)(F)C(F)(F)CO,,inactive
C=C(C)CCCC,,inactive
C#CC(O)CCC (stereo unspecified),,inactive
C[Si](C)O[Si](C)C,50 µM (active),
CC1=CCC(=O)O1,,inactive
Cc1ccc2c(c1)OCC(=O)CO2,,inactive
Cc1cc(=O)[nH]c(C(C)C)n1,,inactive
C=CCOC(=O)CC(C)C,,inactive
CCOCN(C(=O)CS(=O)(=O)O)c1c(C)cccc1CC,,inactive
O=C(Cl)c1ccc(Cl)cc1Cl,78.9 µM (active),
O=C(O)C(F)(F)C(F)(F)C(F)(F)OC(F)(C(F)(F)F)C(F)(F)F,,inactive
O=C=Nc1cccc2c(N=C=O)cccc12,,inactive
O=C(O)CCC(F)(F)C(F)(F)C(F)(F)F,,inactive

Structure (SMILES),AC50,outcome
CC(C)(C)C(=O)C1C(=O)c2ccccc2C1=O,88.2 µM (active),
CC(C)CCCC(C)CCO (stereo unspecified),,inactive
CCn1c2ccccc2c2ccccc21,66.3 µM (active),
CCc1ccc(C)nc1,,inactive
Cc1cc(C)c(O)c(C(C)(C)C)c1,90.6 µM (active),
NC(=O)C(F)(F)C(F)(F)C(F)(F)F,,inactive
O=C(O)C(F)(F)C(F)(F)C(F)(F)C(=O)O,,inactive
O=S(=O)(O)CCC(F)(F)C(F)(F)C(F)(F)C(F)(F)C(F)(F)C(F)(F)C(F)(F)C(F)(F)F,,inactive
Brc1nc2ccccc2s1,,inactive
Oc1ccc(C2(c3ccc(O)c(C4CCCCC4)c3)CCCCC2)cc1C1CCCCC1,38.9 µM (active),
CC(=O)C=O,,inactive
CCC(C)CO (stereo unspecified),74.7 µM (active),
O=C1c2c(O)ccc(Nc3ccc(CCO)cc3)c2C(=O)c2c([N+](=O)[O-])ccc(O)c21,88.8 µM (active),
CCOC(=O)CCC(C)=O,,inactive
O=C(Cl)C(F)(F)C(F)(F)C(F)(F)C(F)(F)C(F)(F)C(F)(F)F,,inactive
CC(C)=CCCC(C)O (stereo unspecified),,inactive
COc1ccccc1C=O,,inactive
CCc1cccc(C)c1N(C(=O)C(=O)O)C(C)COC (stereo unspecified),,inactive
